Compound activity as filed in PubChem BioAssay.
DT40 TDP1 CPT: growth inhibition of DT40 Tdp1-/-;hTDP1 cells with camptothecin (screen for TDP1 inhibitors); chicken DT40 Tdp1-/-;hTDP1 cells + 20 nM CPT, ATP luminescence, 48 h; Potency, µM (titrated, usually from 46.2 µM), for the others: at the top dose activity change, negative = growth inhibition, most hits filed as inhibitors; 420,000 tested, 12% active; AID 686979; further: potency means the concentration at half of the fitted maximal effect; nearly all actives have a fitted effect of over 55% in size
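Chicken DT40 Tdp1-/- cells stably complemented with human TDP1 were seeded at 400 cells/well in medium containing 20 nM camptothecin, exposed to pin-transferred compounds, and grown at 37 °C for at least 48 hr. Viability was read as ATP luminescence.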
ELG1 DNA repair: blocks ELG1-dependent DNA repair in HEK293T cells; HEK293T ELG1-luciferase reporter, luminescence, 16 h; DNA damage induced by 5-fluorouridine; Potency, µM (doses to about 46.1 µM), inactives show at the highest dose activity change, negative = inhibition, hits mostly inhibitors; 330,000 tested, 2.3% active; further: potency means the concentration at half of the fitted maximal effect; nearly all actives have a fitted effect of over 55% in size
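In this reporter screen, reduction of luminescence relative to DMSO vehicle indicated activity. Compounds and 5-fluorouridine were added together to 2,000 cells per well, incubated for 16 hr at 37 °C, then developed with ONE-Glo.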
Giardia killer: Giardia lamblia killing; 340,000 tested, 0.15% active; activity change, % at 7.66 µM, hits read low; Giardia lamblia trophozoite viability; in the data active means activity change below about -80%; inconclusive means between about -30% and that limit;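 further: parasites exposed to compound for two days anaerobically before the ATP read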
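Luminescence from cellular ATP indicates surviving trophozoites (100 cells/well) following 48 hrs anaerobic compound treatment at 37 deg C; signal develops 15-30 min at room temperature.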
TDP1 inh: TDP1 (human) enzyme inhibition; Q9NUW8; recombinant TDP1, AlphaScreen DNA substrate cleavage; Potency, µM (highest dose often 130 µM), for the others: at the top dose activity change, negative = inhibition, most hits filed as inhibitors; 350,000 tested, 0.28% active; further: potency means the concentration at half of the fitted maximal effect; nearly all actives have a fitted effect of over 40% in size
Target sequence (Q9NUW8 whole entry, looked up): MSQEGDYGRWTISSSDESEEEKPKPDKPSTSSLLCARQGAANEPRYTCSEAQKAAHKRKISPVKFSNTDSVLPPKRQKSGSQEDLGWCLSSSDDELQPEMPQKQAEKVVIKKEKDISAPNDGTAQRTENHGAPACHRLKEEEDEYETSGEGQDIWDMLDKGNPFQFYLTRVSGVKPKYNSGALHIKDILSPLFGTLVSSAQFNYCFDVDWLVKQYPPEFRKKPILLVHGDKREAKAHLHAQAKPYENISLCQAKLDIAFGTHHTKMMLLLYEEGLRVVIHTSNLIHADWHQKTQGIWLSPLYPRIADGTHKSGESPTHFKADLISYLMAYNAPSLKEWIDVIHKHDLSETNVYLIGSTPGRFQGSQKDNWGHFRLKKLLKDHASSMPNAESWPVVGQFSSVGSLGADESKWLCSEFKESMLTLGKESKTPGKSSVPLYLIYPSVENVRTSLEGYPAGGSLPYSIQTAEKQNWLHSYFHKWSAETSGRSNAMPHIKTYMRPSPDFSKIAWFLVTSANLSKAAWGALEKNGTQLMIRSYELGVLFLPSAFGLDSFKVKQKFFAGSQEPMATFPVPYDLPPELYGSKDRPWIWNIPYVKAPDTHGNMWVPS
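Tdp1 1 nM final; 15 min RT w/ cpd; substrate 15 nM, 5 min; beads 10 ug/ml, 10 min; AlphaScreen read. Neg ctrl: no enzyme.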
IL1B secr inh: inflammasome signaling inhibition, IL-1 beta readout. THP-1 LPS/ATP IL-1B secretion, AlphaLISA, 16 h; stronger effect = lower value. activity change, % at 57.5 µM. 360,000 tested, 4.7% active; in the data active means activity change below about -50%; inconclusive means mostly about -30% to -49%
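Secreted IL-1B measured by AlphaLISA bead assay after 16 h compound exposure of THP-1 cells; compounds (final up to 57.5 uM) added 1 h before LPS (250 ng/mL) and ATP (1.25 mM) stimulation; lower signal means less secretion.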
TDP1 cell noCPT: qHTS for Inhibitors of human tyrosyl-DNA phosphodiesterase 1 (TDP1): qHTS in cells in absence of CPT | DT40 Tdp1-/- hTDP1 cells, no CPT, ATP luminescence, 48 h | Potency, µM (doses to about 46.2 µM), inactives show at the top dose activity change, negative = growth inhibition, hits mostly inhibitors | 420,000 tested, 15% active | AID 686978, 2013; further: potency means the concentration at half of the fitted maximal effect; nearly all actives have a fitted effect of over 55% in size
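Growth kinetics read by CellTiter-Glo luminescence after ≥48 hr at 37 °C. Cells: DT40 Tdp1-/- stably carrying human TDP1, 400 per well, compound exposure in the absence of CPT (DMSO vehicle).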
* marks the source's active call; other numbers are inactive results; ? = inconclusive; . = no result shown; [ ] = another dose, or the depositor's remark. Compounds with a hit are over-represented: about 19% of the library has one in this group of screens. Unless noted, the call rests on the fitted dose curve; in most records, active means well fitted curve in the direction sought with a large enough effect; inconclusive means small, poorly fitted or top-dose-only effect, or another doubt; inactive means no such curve, though single readings can be large; an effect the other way counts as inactive or inconclusive. On the % scale 0 is the no-effect control and ±100 the full control effect.

SMILES	DT40 TDP1 CPT	ELG1 DNA repair	Giardia killer	TDP1 inh	IL1B secr inh	TDP1 cell noCPT
CC1CCc2c(sc(NC(=O)CCCOc3ccc(C(C)(C)C)cc3)c2C(N)=O)C1 (stereo not given)	?	.	.	-1.3%[12.3 µM]	.	?
COc1cc(OC)c(NC(=O)Cn2c(=O)oc3cc(S(=O)(=O)N4CCCC4)ccc32)cc1Cl	?	.	.	2.8%	.	18.4µM*
CC(C)Oc1ccc(C(=O)Nc2ccc(NC(=O)c3ccco3)c(Cl)c2)cc1	?	-0.5%	-7.9	0.0%	?	?
COC(=O)c1c(NC(=O)COc2ncnc3ccccc23)sc(C)c1C	?	-9.3%	-6.1	5.4%	1.4	25.9µM*
OCCCNc1ncnc2oc(-c3ccccc3)c(-c3ccccc3)c12	?	?	-4.2	.	-24.3	16.4µM*
N#Cc1c(NCc2ccccc2)ccnc1Cl	?	.	-21.6	.	5.8	20.6µM*
CCCC(=O)N(c1ccc2oc(C)c(C(C)=O)c2c1)S(=O)(=O)c1ccc(CC)cc1	.	.	.	-2.8%	.	.
N#Cc1ccc(CN2CCN(CC(=O)NCCc3ccc(Cl)cc3Cl)CC2)cc1	20.6µM*	-17.7%	-7.6	.	?	20.6µM*
COC(=O)c1ccc(OC)c(CN2CCCN(Cc3cc(C)ccc3C)S2(=O)=O)c1	?	14.6µM*	11.0	.	32.7	?
COc1ccc(CN(CC(=O)NC2CCCC2)C(=O)CN2C(=O)COc3ccccc32)cc1	-6.1%	?	0.1	3.4%[0.0935 µM]	-7.8	-16.2%
CN(C(=O)CSc1nnc(-c2ccccc2)o1)c1c(N)n(Cc2ccccc2)c(=O)[nH]c1=O	2.7%	6.9%	11.1	7.7%	-8.0	-7.0%
CN(C)C(=O)CCc1ccc2c3c([nH]c2c1)[C@]1(C)[C@@H](C(=O)N2CCCCC2)C[C@H](CC(=O)NCC24CC5CC(CC(C5)C2)C4)C(=O)N1CC3	9.2µM*	?	32.8	2.1%[56.1 µM]	?	13µM*
Nc1ccc(NC(=O)c2cccc(C(=O)Nc3ccc(N)cc3Cl)c2)c(Cl)c1	18.4µM*	-19.9%	28.1	1.3%[12.3 µM]	-0.1	16.4µM*
N#C/C(=C\c1ccc(OCc2ccccc2)cc1)C(=O)Nc1ccc(C(=O)O)cc1	-8.4%	?	-3.6	44.7µM*	-12.0	-13.9%
Cc1cccc(OCC(=O)NCC(=O)N/N=C/c2ccccc2)c1	6.1%	1.5%	2.0	-5.7%	-1.3	-20.0%
COc1ccc(NS(=O)(=O)c2ccc(N3CCCC3)c(NC(=S)Nc3ccc(SC(F)F)cc3)c2)cc1	18.4µM*	23.1µM*	-9.7	10.5%	-19.7	18.4µM*
CCC(C)NC(=O)Cc1ccc(-c2ccccc2)cc1 (stereo not given)	?	-16.3%	4.5	2.6%	-8.0	20.6µM*
Cc1ccccc1NC(=O)Nc1nnc([C@@H]2C[C@H](O)[C@@H](CO)O2)s1	-11.9%	.	.	.	10.6	-11.2%
Cc1ccc(CNC(=O)c2cc3c(C)nc4ccccc4c3o2)cc1	9.2µM*	14.6µM*	-7.2	5.4%	12.8	7.31µM*
CC(C)=CCc1c2c(c3occ(-c4ccc(O)c(O)c4)c(=O)c3c1O)C=CC(C)(C)O2	1.3µM*	.	-16.1	9.0%[56.1 µM]	-61.6*	1.46µM*
O=C(c1cccc(F)c1)N(Cc1cc2cc3c(cc2nc1N1CCOCC1)CCC3)CC1CCCO1 (stereo not given)	7.9%[9.04 µM]	.	.	.	.	-0.9%
CN1CCN(C(=S)NC(CC(=O)c2ccccc2)c2ccccc2)CC1 (stereo not given)	-6.9%	8.0%	3.1	1.2%	-51.8*	-29.8%
CC(=O)Nc1cccc(NC(=O)C2(c3cccs3)CCOCC2)c1	-0.5%	.	.	2.6%	.	-7.0%
Cn1c(=O)[nH]c(=O)c2c1nc(NC1CCCC1)n2Cc1ccccc1	?	-6.5%	0.7	.	6.8	?
